Test results: PubChem BioAssay (NCATS)
Results filed as inconclusive are left out. Active and inactive are the calls of the source. Unless noted, calls come from the whole dose curve; as a rule, active = well fitted curve in the direction sought with a large enough effect; inconclusive = small, poorly fitted or top-dose-only effect, or another doubt; inactive = no such curve, though single readings can be large; an effect the other way counts as inactive or inconclusive.

Key:
[1] = molecular target: Lysosomal acid glucosylceramidase (Homo sapiens) (UniProt P04062); test: Glucocerebrosidase-p2 (AID 348; in the data active = potency below about 10 µM; note: potency is the fitted concentration of half-maximal effect); conditions: purified GBA, blue fluorogenic substrate, 40 min
How it was run: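 Normal human glucocerebrosidase (0.2 nM) with blue fluorogenic substrate (80 uM final) in citrate/phosphate pH 5.9 with 10mM sodium taurocholate, 0.01% tween-20; 40 min RT, NaOH/glycine stop; fluorescence Ex 365/Em 440; AC50 from a titration from 0.6 nM upwards.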

[2] = molecular target: Cytochrome P450 1A2 (Homo sapiens) (UniProt P05177); test: p450-cyp1a2 (AID 410; calls by dose curve; note: potency is the fitted concentration of half-maximal effect); conditions: recombinant CYP1A2, luciferin-ME demethylation, luminescence; series mostly up to 57 µM
How it was run: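 20nM CYP1A2, 100uM Luciferin-ME (=Km), 100mM KPO4; cpd 10 min RT; +NADPH regen, 60 min RT; stop/detect 20 min; luminescence. Normalized to furafylline 57 uM = full inhibition.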

[3] = molecular target: Glucocorticoid receptor (Homo sapiens) (UniProt P04150); test: GR-GFP Redistribution (AID 450;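 active = compounds whose dose series gives a full or clear partial fitted curve of increased nuclear translocation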; note: potency is the fitted concentration of half-maximal effect); conditions: U2OS GR-GFP nuclear translocation, laser cytometry, 2 h
[4] = molecular target: Glucocorticoid receptor (Homo sapiens) (UniProt P04150); test: GR-EFC Redistribution (AID 451; calls by dose curve; note: potency is the fitted concentration of half-maximal effect); conditions: CHO-K1 GR-EFC translocation, beta-gal luminescence, 2 h
How it was run: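 CHO-K1 cells stably expressing nuclear-localized β-gal enzyme acceptor and GR fused C-terminally to the enzyme donor fragment; ligand-driven nuclear translocation restores β-gal by complementation. Compounds titrated up to 46 uM final, 2 h at 37 °C; luminescence read.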

[5] = molecular target: Mitogen-activated protein kinase 10 (Mus musculus) (UniProt Q61831); test: JNK3 AlphaScreen Assay (AID 530; active = well fitted curve in either direction with a large enough effect, not every such curve was filed as active;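 note: kinase came from lysate of stimulated human HepG2 cells; signal reports phosphorylation of biotinylated GST-cJun 1-79 at Ser73 with 10 µM ATP; % is set by controls: 0 for no effect and ±100 for the full control effect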); conditions: JNK3 lysate, c-Jun phosphorylation; series mostly up to 57.1 µM
How it was run: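 Biotinylated GST-cJun(1-79) served as substrate for JNK3 in HepG2 lysates stimulated with IL-1beta and TNF-alpha. ATP was 10 uM final, pH 7.6. Ser73 phosphorylation was quantified by AlphaScreen (680 nm excitation).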

[6] = molecular target: Ubiquitin carboxyl-terminal hydrolase 1 (Homo sapiens) (UniProt O94782); test: Inhibitors of USP1/UAF1: Pilot qHTS (AID 504865); conditions: purified USP1/UAF1, Ub-rhodamine cleavage fluorescence; series mostly up to 54.9 µM;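 note: rhodamine fluorescence freed from ubiquitin-rhodamine substrate followed over time; top concentration of the series differs between compounds; % is set by controls: 0 for no effect and ±100 for the full control effect; nearly all actives have a fitted effect of over 35% in size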
How it was run: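 USP1/UAF1 complex at 1 nM preincubated 15 min at room temperature with compound, then Ub-Rho substrate added at 150 nM final. Fluorescence (480/540 nm) read kinetically in 50 mM HEPES pH 7.8, 0.5 mM EDTA, 1 mM TCEP, 0.1 mg/ml BSA, 0.01% Tween-20.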

[7] = Stat Signaling Pathway (AID 446; active = well fitted curve in either direction with a large enough effect, not every such curve was filed as active;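 note: ME-180 cervical cancer cells given 40 pM IL-6 alongside compound; SIE-controlled beta-lactamase reporter measured as 460/530 nm FRET emission ratio; % is set by controls: 0 for no effect and ±100 for the full control effect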); conditions: ME-180 (cervical carcinoma) SIE beta-lactamase reporter, IL-6 stimulated, 5 h; series mostly up to 7.69 µM
How it was run: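 FRET read-out (405 nm excitation, 460/530 nm emission) of a beta-lactamase reporter under a STAT-inducible element in ME-180 cervical carcinoma cells. Cells with compound receive 40 pM IL-6 for 5 h. Values are normalised to AC90 stimulation and AC90 JAK-inhibitor controls.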

[8] = NFAT Signaling Pathway (AID 444; active = well fitted curve in either direction with a large enough effect, not every such curve was filed as active;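 note: carbachol stimulus at about its EC50 of 1 µM final; % is set by controls: 0 for no effect and ±100 for the full control effect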); conditions: Jurkat NFAT-bla M1, carbachol, beta-lactamase ratio, 5 h; at 7.69 µM (top of the series) unless noted
How it was run: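 Jurkat cells carrying an NFAT-driven β-lactamase reporter and co-transfected muscarinic M1 receptor were treated with compound plus carbachol (1 uM final, an EC50 level) for 5 h at 37 °C. CCF4 loading followed for 1 h at RT; 460/530 nm ratio gave %activity.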

[9] = Viability counterscreen for antagonist of constitutive androstane receptor (CAR) against the NCATS DSHEA and TCM libraries (AID 1794837); conditions: CAR reporter cell line viability counterscreen, qHTS; series mostly up to 40 µM;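 note: compound exposure lasted 24 h before viability reading; 0% is about no effect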
How it was run: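 HepG2-CYP2B6-hCAR cells, 2,500/well, were exposed 24 hr at 37C to substances together with 48 uM CITCO (final). Viability was read as CellTiter-Fluor fluorescence (Ex/Em 405/540 nm) after 1 hr.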

[10] = Viability counterscreen for agonist of constitutive androstane receptor (CAR) against the NCATS DSHEA and TCM libraries (AID 1794838); conditions: HepG2 cell viability counterscreen, CAR agonist assay, co-treated with 0.75 µM CAR antagonist; series mostly up to 40 µM;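 note: HepG2 cells with CYP2B6 reporter and hCAR plus 0.75 µM PK11195 antagonist; 0% is about no effect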
How it was run: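 HepG2-CYP2B6-hCAR cells (2,500/well) treated 24 h at 37C with compounds plus 0.75 uM PK11195; viability read by CellTiter-Fluor fluorescence, Ex/Em 405/540 nm.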

[11] = molecular target: Nuclear receptor subfamily 1 group I member 3 (Homo sapiens) (UniProt Q14994); test: Primary qHTS for agonist of constitutive androstane receptor (CAR) against the NCATS DSHEA and TCM libraries (AID 1794839); conditions: CAR agonist reporter cells, qHTS luminescence, CAR antagonist co-added at 0.75 µM; series mostly up to 40 µM;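 note: HepG2 cells expressing human CAR with a CYP2B6 reporter plus PK11195 antagonist; 0% is about no effect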
How it was run: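 HepG2-CYP2B6-hCAR cells, 2,500/well, attached 5 h, then dosed with 0.75 µM PK11195 (final) for 24 h at 37 °C. Luciferase luminescence read (ONE-Glo); CellTiter-Fluor viability (Ex/Em 405/540 nm) in same wells; CITCO positive control.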

[12] = HepG2 viability counterscreen (readout 2: ATP content) against the NCATS DSHEA and TCM libraries (AID 1794840); conditions: ATP content luminescence; series mostly up to 27.3 µM; note: 0% is about no effect
How it was run: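 HepG2 cells, 1,000/well, attached ~4 h, then exposed ~24 h at 37C to substances. Protease activity read by fluorescence of 25 uM GF-AFC (Ex/Em 380/510 nm) after 30 min; ATP then by CellTiter-Glo luminescence.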

[13] = molecular target: Cytochrome P450 3A4 (Homo sapiens) (UniProt P08684); test: qHTS for inhibitors of CYP3A4 against the NCATS DSHEA and TCM libraries (AID 1919971); conditions: recombinant CYP3A4 enzyme activity, luminescence qHTS; series mostly up to 34.1 µM;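 note: % is set by controls: 0 for no effect and ±100 for the full control effect; inhibition lowers luminescence from luciferin made by CYP3A4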
How it was run: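 Substances were tested against enzyme with a pro-luciferin substrate; minus-enzyme wells served as background. After NADPH-initiated oxidation (30-45 min, RT), light was generated with P450-Glo reagent.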

[14] = molecular target: Cytochrome P450 2D6 (Homo sapiens) (UniProt P10635); test: qHTS for inhibitors of CYP2D6 against the NCATS DSHEA and TCM libraries (AID 1919972); conditions: CYP2D6 enzymatic inhibition, luminescence qHTS; series mostly up to 34.1 µM; note: % is set by controls: 0 for no effect and ±100 for the full control effect
How it was run: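 qHTS, concentration–response format with most substances from 19.5 nM. CYP2D6 + pro-luciferin substrate, 15 min with compound, then 1x NADPH regen, 30–45 min RT dark. Glo detection 30 min, luminescence. Quinidine control.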

[15] = KB-3-1 P-gp reporter qHTS against the NCATS DSHEA and TCM libraries (AID 1919975); conditions: KB-3-1 parental cells, CellTiter-Glo luminescence viability, 72 h; series mostly up to 26.1 µM; note: 0% is about no effect
How it was run: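 Parental KB-3-1 cells, 500 cells/well, in DMEM with 10% FBS, exposed 72 h at 37 C to compounds in concentration-response. Viability read by CellTiter-Glo luminescence after 30 min at room temperature.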

[16] = molecular target: Cytochrome P450 1A2 (Homo sapiens) (UniProt P05177); test: qHTS for inhibitors of CYPIA2 against the NCATS DSHEA and TCM libraries (AID 1919976); conditions: recombinant CYP1A2 enzyme activity, luminescence; series mostly up to 37 µM; note: % is set by controls: 0 for no effect and ±100 for the full control effect
How it was run: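 Luminescence read-out: pro-luciferin converted to D-luciferin by CYP1A2, detected with P450-Glo reagent after 30 min RT. Enzyme plus substrate got compounds for 15 min RT; NADPH regeneration solution (final 1x) started a 30-45 min reaction, light-protected.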

[17] = qHTS Counterscreen for compound interference against the NCATS DSHEA and TCM libraries (AID 1919978); conditions: firefly luciferase detection reagent interference, luminescence;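 note: compounds preincubated with 1 µM D-luciferin or buffer before detection reagent; % of control where 0% means no effect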
How it was run: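 Firefly luciferase detection reagent was added after compounds (19.5 nM–39.8 uM final) had been incubated 15 min at room temperature with 1 uM D-luciferin or with 100 mM phosphate buffer alone. Luminescence was read after 30 min at room temperature.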

[18] = Dual reporter qHTS for agonist of Pregnane X Receptor (hPXR) against the NCATS DSHEA and TCM libraries: Fluorescence readout (AID 1920058); conditions: PXR dual reporter cells; series mostly up to 40 µM; note: 0% is about no effect
How it was run: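 Fluorescence read-out for cell viability: CellTiter-Fluor, 1 h at 37 °C, Ex/Em 405/540 nm. This followed ~24 h treatment of hPXR-Luc HepG2 cells with substances in agonist mode.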

[19] = molecular target: Nuclear receptor subfamily 1 group I member 2 (Homo sapiens) (UniProt O75469); test: Dual reporter qHTS for agonist of Pregnane X Receptor (hPXR) against the NCATS DSHEA and TCM libraries: Luminescence readout (AID 1920059); conditions: hPXR dual reporter cells, luciferase luminescence agonist; series mostly up to 40 µM; note: 0% is about no effect
How it was run: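 hPXR-LucHepG2 cells in phenol red-free DMEM with 5% charcoal-stripped FBS, 2000 cells/well, attached 5 h, then exposed 24 h at 37C to compounds; rifampicin as positive agonist control (2.8 nM–92 uM). Luciferase luminescence read.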

[20] = molecular target: Nuclear receptor subfamily 1 group I member 2 (Homo sapiens) (UniProt O75469); test: Dual reporter qHTS for antagonist of Pregnane X Receptor (hPXR) against the NCATS DSHEA and TCM libraries: Luminescence Readout (AID 1920060); conditions: hPXR dual reporter cells, luciferase luminescence, antagonist mode; series mostly up to 40 µM;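 note: HepG2 cells carrying hPXR luciferase reporter stimulated with rifampicin at 2 µM; 0% is about no effect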
How it was run: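 In antagonist mode, 2 uM rifampicin was added to hPXR-Luc HepG2 cells alongside test substances, incubated 24 h at 37 C; luminescence gave reporter activity, and CellTiter-Fluor fluorescence (405/540 nm) gave viability.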

Chain of Lysosomal acid glucosylceramidase (Homo sapiens) (P04062 whole entry, looked up): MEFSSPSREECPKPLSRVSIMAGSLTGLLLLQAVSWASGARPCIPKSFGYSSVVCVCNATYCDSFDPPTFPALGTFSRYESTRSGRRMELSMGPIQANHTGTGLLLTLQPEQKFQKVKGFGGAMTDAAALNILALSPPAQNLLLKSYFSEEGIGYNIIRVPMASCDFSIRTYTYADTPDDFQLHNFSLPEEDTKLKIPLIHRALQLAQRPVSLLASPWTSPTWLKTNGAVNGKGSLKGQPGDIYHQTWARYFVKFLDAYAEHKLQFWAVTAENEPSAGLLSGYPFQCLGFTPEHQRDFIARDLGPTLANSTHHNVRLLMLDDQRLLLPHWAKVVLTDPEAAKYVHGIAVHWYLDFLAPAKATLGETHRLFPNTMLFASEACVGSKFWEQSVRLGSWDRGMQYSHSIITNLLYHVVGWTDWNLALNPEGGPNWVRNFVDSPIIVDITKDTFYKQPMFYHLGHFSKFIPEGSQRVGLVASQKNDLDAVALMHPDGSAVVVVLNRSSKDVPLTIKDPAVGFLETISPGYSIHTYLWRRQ
Chain of Nuclear receptor subfamily 1 group I member 2 (Homo sapiens) (O75469 whole entry, looked up): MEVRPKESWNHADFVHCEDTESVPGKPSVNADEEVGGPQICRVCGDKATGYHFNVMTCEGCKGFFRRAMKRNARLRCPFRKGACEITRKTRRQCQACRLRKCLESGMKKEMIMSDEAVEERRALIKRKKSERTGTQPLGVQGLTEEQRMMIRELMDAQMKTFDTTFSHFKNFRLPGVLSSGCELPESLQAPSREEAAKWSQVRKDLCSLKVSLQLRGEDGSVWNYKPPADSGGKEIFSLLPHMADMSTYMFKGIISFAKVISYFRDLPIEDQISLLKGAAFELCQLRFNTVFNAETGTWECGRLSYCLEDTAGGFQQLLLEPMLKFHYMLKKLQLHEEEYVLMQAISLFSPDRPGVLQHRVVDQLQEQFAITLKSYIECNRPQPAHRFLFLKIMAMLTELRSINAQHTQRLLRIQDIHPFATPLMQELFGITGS
Chain of Glucocorticoid receptor (Homo sapiens) (P04150 whole entry, looked up, the tested form may be a part): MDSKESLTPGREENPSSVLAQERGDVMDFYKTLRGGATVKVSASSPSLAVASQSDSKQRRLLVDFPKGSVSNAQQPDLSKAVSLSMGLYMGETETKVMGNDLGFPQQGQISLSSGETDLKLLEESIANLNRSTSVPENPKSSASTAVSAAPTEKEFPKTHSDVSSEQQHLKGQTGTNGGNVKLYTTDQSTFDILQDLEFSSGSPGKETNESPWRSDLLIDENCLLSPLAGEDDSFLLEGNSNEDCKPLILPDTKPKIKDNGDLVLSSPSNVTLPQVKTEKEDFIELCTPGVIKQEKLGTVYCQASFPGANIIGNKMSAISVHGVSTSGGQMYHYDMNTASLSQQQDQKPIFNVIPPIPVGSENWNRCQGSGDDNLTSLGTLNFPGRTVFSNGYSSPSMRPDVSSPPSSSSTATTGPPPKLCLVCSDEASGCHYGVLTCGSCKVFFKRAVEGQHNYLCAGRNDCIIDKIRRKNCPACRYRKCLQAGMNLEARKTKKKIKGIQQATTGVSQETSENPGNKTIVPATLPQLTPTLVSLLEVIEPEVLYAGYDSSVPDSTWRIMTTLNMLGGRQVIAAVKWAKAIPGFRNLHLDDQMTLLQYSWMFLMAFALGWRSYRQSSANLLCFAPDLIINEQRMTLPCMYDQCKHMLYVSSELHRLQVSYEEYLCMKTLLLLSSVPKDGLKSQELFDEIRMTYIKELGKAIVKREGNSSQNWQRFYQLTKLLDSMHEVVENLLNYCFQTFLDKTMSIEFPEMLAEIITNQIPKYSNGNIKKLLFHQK
Chain of Ubiquitin carboxyl-terminal hydrolase 1 (Homo sapiens) (O94782 whole entry, looked up): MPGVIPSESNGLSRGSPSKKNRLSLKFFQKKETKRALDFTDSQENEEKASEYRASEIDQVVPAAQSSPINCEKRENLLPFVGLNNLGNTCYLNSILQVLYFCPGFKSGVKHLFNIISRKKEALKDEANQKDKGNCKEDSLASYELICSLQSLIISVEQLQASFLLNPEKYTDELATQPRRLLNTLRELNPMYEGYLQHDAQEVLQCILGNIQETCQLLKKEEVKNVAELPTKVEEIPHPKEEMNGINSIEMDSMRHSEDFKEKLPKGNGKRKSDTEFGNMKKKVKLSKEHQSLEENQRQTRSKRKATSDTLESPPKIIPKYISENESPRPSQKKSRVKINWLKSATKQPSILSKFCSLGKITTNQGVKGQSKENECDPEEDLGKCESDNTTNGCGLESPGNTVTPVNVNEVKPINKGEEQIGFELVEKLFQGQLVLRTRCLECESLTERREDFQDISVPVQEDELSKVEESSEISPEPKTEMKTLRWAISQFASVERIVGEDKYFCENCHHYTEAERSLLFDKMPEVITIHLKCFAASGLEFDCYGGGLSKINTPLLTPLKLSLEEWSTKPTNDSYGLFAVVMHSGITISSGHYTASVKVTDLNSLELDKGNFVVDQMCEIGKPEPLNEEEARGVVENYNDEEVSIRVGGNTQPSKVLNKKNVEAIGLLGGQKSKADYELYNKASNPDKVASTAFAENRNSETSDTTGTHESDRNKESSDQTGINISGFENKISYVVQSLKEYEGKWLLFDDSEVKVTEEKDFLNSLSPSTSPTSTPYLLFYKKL
Chain of Cytochrome P450 1A2 (Homo sapiens) (P05177 whole entry, looked up): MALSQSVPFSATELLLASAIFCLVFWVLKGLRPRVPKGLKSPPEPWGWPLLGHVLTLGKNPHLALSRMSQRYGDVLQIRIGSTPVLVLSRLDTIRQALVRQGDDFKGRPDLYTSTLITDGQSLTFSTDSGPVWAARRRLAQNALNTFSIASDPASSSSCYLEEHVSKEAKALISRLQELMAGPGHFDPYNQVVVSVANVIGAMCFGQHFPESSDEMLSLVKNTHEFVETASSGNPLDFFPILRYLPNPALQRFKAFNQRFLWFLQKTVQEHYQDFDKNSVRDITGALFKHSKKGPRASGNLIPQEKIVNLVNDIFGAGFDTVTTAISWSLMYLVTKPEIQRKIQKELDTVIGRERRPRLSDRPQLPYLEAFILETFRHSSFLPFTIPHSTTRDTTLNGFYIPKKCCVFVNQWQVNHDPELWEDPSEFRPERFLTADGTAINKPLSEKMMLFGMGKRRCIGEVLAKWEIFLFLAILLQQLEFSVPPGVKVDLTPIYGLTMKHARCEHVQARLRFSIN
Chain of Nuclear receptor subfamily 1 group I member 3 (Homo sapiens) (Q14994 whole entry, looked up): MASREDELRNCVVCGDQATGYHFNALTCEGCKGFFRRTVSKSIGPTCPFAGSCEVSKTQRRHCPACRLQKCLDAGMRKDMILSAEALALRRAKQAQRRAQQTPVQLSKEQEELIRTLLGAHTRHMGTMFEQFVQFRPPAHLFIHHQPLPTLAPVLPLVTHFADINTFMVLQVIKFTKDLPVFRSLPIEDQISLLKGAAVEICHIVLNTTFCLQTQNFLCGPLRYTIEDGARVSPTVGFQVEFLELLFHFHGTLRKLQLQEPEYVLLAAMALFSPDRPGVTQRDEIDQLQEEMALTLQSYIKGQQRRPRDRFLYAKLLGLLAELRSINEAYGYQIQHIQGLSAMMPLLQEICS
Chain of Cytochrome P450 3A4 (Homo sapiens) (P08684 whole entry, looked up): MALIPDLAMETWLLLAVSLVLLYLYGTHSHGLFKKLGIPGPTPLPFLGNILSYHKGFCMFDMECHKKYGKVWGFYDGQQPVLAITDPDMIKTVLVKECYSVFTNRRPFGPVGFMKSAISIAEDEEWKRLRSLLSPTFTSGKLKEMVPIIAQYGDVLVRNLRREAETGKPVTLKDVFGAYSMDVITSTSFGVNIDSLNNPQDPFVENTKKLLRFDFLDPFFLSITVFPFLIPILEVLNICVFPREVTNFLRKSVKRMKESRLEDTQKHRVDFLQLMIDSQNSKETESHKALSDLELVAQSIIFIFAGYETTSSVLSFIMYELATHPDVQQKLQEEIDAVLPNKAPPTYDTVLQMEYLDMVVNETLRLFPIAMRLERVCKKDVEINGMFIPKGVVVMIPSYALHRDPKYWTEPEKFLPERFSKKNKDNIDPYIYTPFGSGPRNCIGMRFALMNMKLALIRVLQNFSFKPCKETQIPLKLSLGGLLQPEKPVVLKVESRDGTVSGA
Chain of Cytochrome P450 2D6 (Homo sapiens) (P10635 whole entry, looked up): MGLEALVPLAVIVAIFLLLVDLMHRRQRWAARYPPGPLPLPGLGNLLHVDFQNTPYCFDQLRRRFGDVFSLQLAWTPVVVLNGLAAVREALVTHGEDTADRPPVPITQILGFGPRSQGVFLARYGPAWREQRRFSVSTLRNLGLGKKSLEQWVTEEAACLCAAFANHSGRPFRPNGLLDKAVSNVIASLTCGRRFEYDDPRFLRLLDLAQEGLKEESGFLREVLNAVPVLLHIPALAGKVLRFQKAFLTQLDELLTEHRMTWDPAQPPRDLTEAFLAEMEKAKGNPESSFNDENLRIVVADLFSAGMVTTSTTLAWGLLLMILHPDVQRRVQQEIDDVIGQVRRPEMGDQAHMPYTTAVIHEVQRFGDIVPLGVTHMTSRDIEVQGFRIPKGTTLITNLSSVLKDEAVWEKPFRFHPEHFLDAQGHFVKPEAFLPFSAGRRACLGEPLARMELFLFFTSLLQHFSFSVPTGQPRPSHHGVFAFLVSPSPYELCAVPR

COCCn1c(=O)c(-c2cc(F)cc(F)c2)nc2cnc(N3CCN(C)CC3)nc21
active: Potency [2] 15.8 µM
inactive: Potency [1] > 11.4 µM | Potency [3] > 9.22 µM | Potency [4] > 46 µM | Potency [5] | Potency [6]

COc1ccc2[nH]cc(CCNc3ncncc3-c3ccccc3C)c2c1
inactive: Potency [1] > 11.4 µM | outcome [7] | Potency [3] > 46 µM | Potency [5] | Potency [6]
active: Potency [2] 0.631 µM

COc1ccc(Oc2ncc3nc(-c4ccc(F)cc4)c(=O)n(CCC#N)c3n2)cc1
inactive: Potency [1] > 11.4 µM | activity change, negative = inhibition [8] 1.8% | outcome [7] | Potency [3] > 9.22 µM | Potency [4] > 46 µM | Potency [5] | Potency [6]

CC(C)[C@H](C)CC[C@@H](C)[C@H]1CC[C@H]2[C@@H]3CC=C4C[C@@H](O)CC[C@]4(C)[C@H]3CC[C@]12C
inactive: outcome [9] | outcome [10] | Potency [11] | outcome [12] | Potency [13] | Potency [14] | outcome [15] | Potency [16] | max response [17] 2.09% | outcome [18] | Potency [19] | outcome [20]

CC1(C)C2CCC1(C)C(O)C2 (stereo unspecified)
inactive: outcome [9] | outcome [10] | Potency [11] | outcome [12] | Potency [13] | Potency [14] | outcome [15] | Potency [16] | max response [17] 1.58% | outcome [18] | Potency [19] | outcome [20]

COc1ccccc1-c1nccc(N2CCN(C)CC2)n1
inactive: Potency [1] > 11.4 µM | activity change, negative = inhibition [8] -18.8% | outcome [7] | Potency [3] > 46 µM | Potency [4] > 46 µM | Potency [5] | Potency [6]

COc1ccc(Oc2ncc3nc(-c4ccccc4)c(=O)n(C[C@H]4CCCO4)c3n2)cc1
inactive: Potency [1] > 11.4 µM | activity change, negative = inhibition [8] -3.65% | outcome [7] | Potency [3] > 9.22 µM | Potency [5] | Potency [6]

Cc1ccccc1-c1nc(Nc2ccncc2)c2ccccc2n1
inactive: activity change, negative = inhibition [8] 6.78% | outcome [7] | Potency [3] > 46 µM | Potency [4] > 46 µM | Potency [5]
active: Potency [2] 0.794 µM

COc1cccc(Cn2c(=O)cnc3cnc(Nc4cccc(OC)c4)nc32)c1
inactive: Potency [1] > 11.4 µM | activity change, negative = inhibition [8] 15.4% | outcome [7] | Potency [4] > 46 µM | Potency [5] | Potency [6]
active: Potency [2] 3.98 µM

CN1CCN(c2ncc3nc(-c4cccc(C#N)c4)c(=O)n(CCc4ccccc4)c3n2)CC1
inactive: Potency [1] > 11.4 µM | activity change, negative = inhibition [8] -0.0285% | outcome [7] | Potency [3] > 9.22 µM | Potency [4] > 46 µM | Potency [5] | Potency [6]
